Assay results: ChEMBL document CHEMBL3988442, “University of Dundee, Small-Polar-MMV Screening Library” (2021)
Hit rate of the full screen: of about 38,000 compounds, about 1,200 (3.2%) showed an effect of 50% or more. The median lay at about -58%. What follows is part of a selection rich in strong results, with near analogues and random picks from the rest.

System: Plasmodium falciparum
Experiment: Calibr Malaria Delayed Death Assay SOP
Format: functional, organism-based
Parameters: scale not given: in the data most compounds retested in dose-response had high values
Settings: concentration 4.99e-06 (unit not given; other assays of the set use mol/L)

Compared with `CS(=O)(=O)N1CCN(C(=O)c2cc(-c3ccc(Br)s3)n[nH]2)CC1`, `CC(=O)N1CCCN(S(=O)(=O)c2cc3ccccc3o2)CC1` is lower in “Percent Effect” value: 2.289% for the first, -136.3% for the second.

Compared with `CN1C(=O)C2(CCN(c3nccc4occc34)CC2)c2ccccc21`, `Cn1ccnc1CNC1CCCOc2c1ccc1ccccc21` (stereo not given) is higher in “Percent Effect” value: -46.41% for the first, 76.31% for the second.

First: Cc1cc(C)cc(C(=O)NCCS(=O)(=O)N2CCSCC2)c1
Second: CC(NC(=O)NCCCN1CCCC1=O)c1ccc(Cl)s1 (stereo not given)
The “Percent Effect” value of the first is lower: -110.6% for the first, -33.34% for the second.

Compared with `O=S(=O)(c1cc2ccccc2o1)N1CCCC1`, `CCN1CCCN(S(=O)(=O)c2cc3ccccc3o2)CC1` is higher in “Percent Effect” value: -30.68% for the first, 83.88% for the second.

First: CCn1ccc(-c2nnc(SCC(=O)NCC(C)C)n2CC)n1
Second: CCn1cc(NS(=O)(=O)c2ccc(Br)s2)c(C(=O)NCC(C)C)n1
The “Percent Effect” value of the first is lower: -143.1% for the first, -19.45% for the second.

First: COc1c(CNC2CCCc3ccccc32)c(C(C)C)nn1C (stereo not given)
Second: COc1c(CNC2CCOc3ccccc32)c(C(C)C)nn1C (stereo not given)
The “Percent Effect” value of the first is higher: 63.84% for the first, -23.6% for the second.

Going from `CC(C)c1nn(C)c(N(C)C)c1CNC1CCc2cc(F)ccc21.Cl` (stereo not given) to `COc1c(CNC2CCc3cc(F)ccc32)c(C(C)C)nn1C` (stereo not given), the “Percent Effect” value rises from -3.129% to 57.77%.

Going from `COc1c(CNCCc2c[nH]c3cc(F)ccc23)c(C(C)C)nn1C` to `COc1c(CNCCc2c[nH]c3cc(F)ccc23)c(C)nn1C`, the “Percent Effect” value falls from 59.46% to 49.69%.

First: COc1c(CNC2CCc3cc(F)ccc32)c(C)nn1C.Cl (stereo not given)
Second: COc1c(CNC2CCc3ccccc32)c(C)nn1C (stereo not given)
The “Percent Effect” value of the first is lower: 26.33% for the first, 30.71% for the second.

Compared with `COc1c(CNCCc2c[nH]c3ccccc23)c(C)nn1C`, `Cc1cnn(CCNCc2c(C)nn(Cc3ccccc3)c2C)c1` is higher in “Percent Effect” value: -66.3% for the first, 31.58% for the second.

First: N#CCCN(Cc1ccccn1)C(=O)c1cccc(CN2CCCC2)c1
Second: CN(C)CCN(Cc1ccc(Cl)cc1)C(=O)c1ccn(C)c(=O)c1
The “Percent Effect” value of the first is higher: -57.26% for the first, -75.96% for the second.

Going from `O=C(NCCc1ccncc1)c1cccc(S(=O)(=O)NC2CCOC2)c1` (stereo not given) to `Cc1sc(NS(=O)(=O)c2ccccc2)nc1C(=O)NC1CC1`, the “Percent Effect” value falls from -7.029% to -59.95%.

Compared with `CC(NCCCN1CCCC1=O)c1cc(Br)ccc1F` (stereo not given), `CC(NCCCN1CCCC1=O)c1cc(Br)ccc1O` (stereo not given) is higher in “Percent Effect” value: 40.27% for the first, 50.26% for the second.

First: CC(C)c1cc(-c2cnn(C)c2C2CC2)c(C#N)c(N)n1
Second: CCOCC1CN(C(=O)c2cccc(C)n2)Cc2cnn(C)c21 (stereo not given)
The “Percent Effect” value of the first is lower: -61.18% for the first, -41.72% for the second.

First: O=C(CC(SC1CCCCC1)C(=O)O)c1ccc(Br)cc1 (stereo not given)
Second: CN1Cc2c(C(=O)NC3CCCCC3)ncn2-c2ccccc2S1(=O)=O.O=C(O)C(F)(F)F
The “Percent Effect” value of the first is higher: -115.9% for the first, -186.4% for the second.

Going from `CCC1CN(C(=O)c2ccccc2C(C)=O)CCN1C(C)C` (stereo not given) to `CCC1CN(C(=O)c2ccc(O)c(C)c2)CCN1C(C)C` (stereo not given), the “Percent Effect” value falls from -70.36% to -125.9%.

Going from `O=C(c1ncccn1)N1C[C@@H]2COC[C@]2(COc2cccnc2)C1` to `O=C(CCn1ccccc1=O)N1CCCC(COc2ccc(F)cc2)C1` (stereo not given), the “Percent Effect” value rises from -80.86% to -62.32%.

First: COc1ccc(-c2cc(N)ccn2)c(OC)c1OC
Second: COc1cc(F)ccc1-c1cc(N)ccn1
The “Percent Effect” value of the first is lower: -13% for the first, 50.95% for the second.

Going from `COc1cc(F)ccc1-c1cc(CO)ccn1` to `OCc1csc(N2CCCC(COc3cccc(F)c3)C2)n1` (stereo not given), the “Percent Effect” value rises from -93.03% to 81.1%.

Going from `Cc1cnc(C(=O)N2CCOCC2C)cn1` (stereo not given) to `N#CC1COCCN1C(=O)c1ccc2[nH]cnc2c1` (stereo not given), the “Percent Effect” value falls from -104.7% to -106.6%.

First: O=C(NCC1CC1)[C@@H]1CC[C@@H]2[C@@H](CCN2Cc2ccc(F)c(F)c2)O1.O=C(O)C(F)(F)F
Second: Cn1ncc2c1CN(Cc1ccccc1F)CC2COCC1CC1.O=C(O)C(F)(F)F.O=C(O)C(F)(F)F (stereo not given)
The “Percent Effect” value of the first is lower: -53.52% for the first, -47.59% for the second.

Compared with `O=C1CCCN1CCC1CCN(C2CCCNC2)CC1` (stereo not given), `Cc1cccc(C(=O)N2CCCn3cnc(CN4CCCC4=O)c3C2)n1` is higher in “Percent Effect” value: -108.9% for the first, -0.7301% for the second.

Compared with `CCn1cc(CN2CCN(C(=O)c3cc(C)c(C)s3)CC2)c(C)n1`, `Cc1nc(N2CCN(C(=O)NCc3cscn3)CC2)sc1C` is lower in “Percent Effect” value: -80.19% for the first, -173% for the second.

First: COCCOc1ccccc1CNCC1COC2(CCCC2)O1 (stereo not given)
Second: Cc1cccc(CNCC2COC3(CCCC3)O2)c1C (stereo not given)
The “Percent Effect” value of the first is higher: 73.59% for the first, -41.87% for the second.

Going from `Cc1cccc(CNCC2COC3(CCCCC3)O2)c1C` (stereo not given) to `Cc1nnc(C(C)NCC2(c3ccc(Cl)cc3)CCCC2)o1` (stereo not given), the “Percent Effect” value rises from -23.41% to -5.972%.

First: CC(=O)Nc1nc(C(=O)NCc2ccc(OC(C)C)nc2)cs1
Second: COC(=O)[C@H](C)NC(=O)c1cnc(Cc2ccc(F)cc2)s1
The “Percent Effect” value of the first is higher: -75.22% for the first, -108.7% for the second.

First: Cc1cc(C(=O)N(CCN(C)C)Cc2ccc(Cl)cc2)no1
Second: Cc1cnc(C(=O)N(CCN(C)C)Cc2ccc(Cl)cc2)cn1
The “Percent Effect” value of the first is higher: 51.61% for the first, -38.51% for the second.

Compared with `CN(C)CCN(Cc1ccc(C(F)(F)F)cc1)C(=O)c1cc[nH]n1`, `CN(C)CCN(Cc1ccc(Cl)cc1)C(=O)c1cnccn1` is lower in “Percent Effect” value: 33.3% for the first, 32.67% for the second.

First: CN(C)CCN(Cc1ccc(Cl)cc1)C(=O)c1ccncc1
Second: COCCNC(=O)Cn1c(-c2ccc(Cl)cc2)nc(C)c(CCO)c1=O
The “Percent Effect” value of the first is higher: 51.29% for the first, -30.51% for the second.

First: Cc1nnc([C@@H]2CC[C@@H]3[C@@H](CCN3C3CCC3)O2)o1
Second: Cc1cccc2c1OCCCC2NCc1nnc2n1CCCCC2 (stereo not given)
The “Percent Effect” value of the first is higher: -20.01% for the first, -75.07% for the second.

First: CC1CCCN(C(=O)Nc2ccc(F)c(C(N)=O)c2)C1 (stereo not given)
Second: CCC(NC(N)=O)c1ccccc1OCC(=O)N1CCCC1 (stereo not given)
The “Percent Effect” value of the first is lower: -56.74% for the first, -42% for the second.

Compared with `CNc1cc(-c2cccc(CN)c2)c2cc[nH]c2n1`, `Cn1cc(CNC2CCCOc3c2ccc2ccccc32)cn1` (stereo not given) is higher in “Percent Effect” value: -44.1% for the first, 61.58% for the second.

Going from `CCc1ccc2nc(C)cc(C(=O)NC[C@@H]3CCNC[C@H]3O)c2c1` to `CCc1ccc2nc(C)cc(C(=O)N[C@@H]3CNC[C@H]3O)c2c1`, the “Percent Effect” value rises from -50.87% to -23.23%.

First: CCc1ccc2nc(C)cc(C(=O)N[C@@H]3CCCNC3)c2c1
Second: Cc1cc(CC(=O)NC2CCCN(c3ccccc3Cl)C2=O)n[nH]1 (stereo not given)
The “Percent Effect” value of the first is higher: 64.11% for the first, -141.2% for the second.

Compared with `CC(C)(C)CN1CCCC12CCN(S(=O)(=O)c1ccccc1)C2.O=C(O)C(F)(F)F` (stereo not given), `CS(=O)(=O)NCc1cnc2n1CCN(Cc1ccco1)CC2.O=C(O)C(F)(F)F` is lower in “Percent Effect” value: 29.05% for the first, -61.12% for the second.

First: Cc1ccc(OCC2CCCN(c3nc(CO)cs3)C2)cc1 (stereo not given)
Second: COc1ccc(OCC2CCCN(c3nc(CO)cs3)C2)cc1 (stereo not given)
The “Percent Effect” value of the first is higher: -23.08% for the first, -52% for the second.

First: COCCCNC(=O)N1CCC(CNC(=O)c2cnn(C)c2)CC1
Second: CCOC(=O)N1CCN(C(=O)CCn2ccc3c(OC)cccc32)CC1
The “Percent Effect” value of the first is higher: -42.86% for the first, -55.78% for the second.

Going from `c1c(CN2CCOCC2)nc2n1CCN(C1CCOCC1)C2` to `CCc1nc(N2CCC3(CC2)OCCCC3O)ncc1C` (stereo not given), the “Percent Effect” value rises from -53.44% to -35.89%.

Going from `CC(C)[C@H]1CN(S(=O)(=O)c2cccnc2)C[C@@H]1N` to `COc1cccc(S(=O)(=O)N2C[C@@H](N(C)C)[C@H](C(C)C)C2)c1`, the “Percent Effect” value rises from -121.7% to 72.07%.

First: CC(C)[C@@H]1CN(S(=O)(=O)c2cccc(C(=O)O)c2)C[C@H]1N(C)C
Second: CN(Cc1ccco1)Cc1cncc2c1CCN(S(C)(=O)=O)C2.Cl.Cl
The “Percent Effect” value of the first is lower: -75.82% for the first, -71.86% for the second.

Going from `Cc1ccc(C(=O)Nc2nnc(C(C)C)s2)c(-n2cnnn2)c1C` to `CCOC(=O)c1cnn(-c2cc(Oc3ccccc3C)ncn2)c1N`, the “Percent Effect” value rises from -117.2% to -71.43%.

Going from `Cc1cnn(CCNCc2nccn2CC(F)(F)F)c1` to `Cc1cnn(CCNCc2nccn2Cc2ccccc2)c1`, the “Percent Effect” value rises from 12.08% to 81.96%.

Compared with `CC(NC(=O)c1cccs1)(C(N)=O)c1cccc(C(F)(F)F)c1` (stereo not given), `COC(=O)C(C)(C)NC(=O)c1cnc(Cc2ccc(F)cc2)s1` is higher in “Percent Effect” value: -110.1% for the first, 74.7% for the second.

Compared with `CCc1ncc(C(=O)NC(C)(C)C(=O)OC)s1`, `CCCNC(=O)CCNc1cncc(-n2nc(C)cc2C)n1` is lower in “Percent Effect” value: -64.84% for the first, -96.17% for the second.

Compared with `CC1c2cccn2CCN1C(=O)CCc1nc(-c2ccccc2)no1` (stereo not given), `CNC(=O)COc1ccc(-c2ccccc2)nc1` is lower in “Percent Effect” value: -13.83% for the first, -42.95% for the second.

First: Cc1cccc2c1OCCC2NCc1c(C)nn(C)c1N(C)C (stereo not given)
Second: Cc1nn(C)c(N(C)C)c1CNC1CCOc2c(F)cccc21 (stereo not given)
The “Percent Effect” value of the first is higher: -2.294% for the first, -94.95% for the second.

First: Cn1cc(CNC2CCCOc3c(Cl)cccc32)cn1 (stereo not given)
Second: CNC(=O)Cc1noc(Cc2cccc(Cl)c2)n1
The “Percent Effect” value of the first is higher: 17.16% for the first, -69.96% for the second.

Compared with `O=C(O)Cc1cnc(-c2c(Cl)cccc2Cl)s1`, `CCOc1cccc(COC(=O)c2cc(C)on2)n1` is higher in “Percent Effect” value: -103% for the first, -20.94% for the second.

First: FC(F)(F)c1ccnc(N2C[C@H]3CCN(c4cccnc4)C[C@H]3C2)n1.O=C(O)C(F)(F)F
Second: CC1CN(C)CCN1C(=O)c1ccn(-c2ccc(F)cc2)n1 (stereo not given)
The “Percent Effect” value of the first is higher: -4.152% for the first, -53.04% for the second.

First: CCC(NCc1ccccn1)c1ccccc1OCC(=O)NC (stereo not given)
Second: CCC(NCc1ccccc1)c1ccccc1OCC(=O)NC (stereo not given)
The “Percent Effect” value of the first is lower: -34.3% for the first, 63.6% for the second.

Going from `O=S(=O)(CCN1CCCC1Cn1cccn1)c1ccccc1` (stereo not given) to `NC(=O)CNC1(c2ccc(Cl)cc2)CCCC1`, the “Percent Effect” value falls from -24.99% to -116.4%.

Going from `Clc1ccc(C2(CNC3=NCCN3)CCCC2)cc1.I` to `Clc1ccc(C2(CNC3=NCCN3)CCCCC2)cc1.I`, the “Percent Effect” value rises from 83.48% to 89.77%.

With `CN(C)C(=O)CCS(=O)(=O)Cc1cc(Cl)c2c(c1)OCO2` the “Percent Effect” value was -99.04%.
